# Test results reported in PubChem BioAssay AID1159580 (chemical genetic matrix, 2015).
# Screen size: about 5,500 compounds; about 2,000 (36%) were called active. Not shown: some 18% with an inconclusive outcome. The list shows a part of the results. A number with no mark means an inactive call. Rule as the data show it: active = normalized growth mostly below about 0.91 (no sharp cut-off); inconclusive = no clear call, values can overlap the other calls; inactive = mostly above about 0.92.
# Test: chemical genetic growth profiling, strain panel (AID 1159580);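 also: tested at 20 µM; growth read once vehicle control cultures reached saturation at 30 °C; 1 = growth at the plate median or of vehicle wells; lower values mean less growth of the strain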
# Conditions: S. cerevisiae deletion strains, growth OD
# [1] = locus YER002W, strain NOP16, active compounds read low
# [2] = locus YNL175C, strain NOP13, active compounds read low
# [3] = locus YNL197C, strain WHI3, active compounds read low
# [4] = locus YNL224C, strain SQS1, active compounds read low
# [5] = locus YOR083W, strain WHI5 (second series), active compounds read low
structure (smiles),measurement,setting,value
NS(=O)(=O)c1cccc2c1c([N+](=O)[O-])cc1nc(O)c(O)nc12,normalized growth,"locus YAL013W, strain DEP1, active compounds read low",1
same,normalized growth,"locus YAL040C, strain CLN3, active compounds read low",1.08
same,normalized growth,"locus YCL061C, strain MRC1 (second series), active compounds read low",0.998
same,normalized growth,"locus YDR363W, strain ESC2, active compounds read low",1.01
same,normalized growth,[1],0.999
same,normalized growth,"locus YGR078C, strain PAC10, active compounds read low",0.995
same,normalized growth,"locus YMR307W, strain GAS1, active compounds read low",0.997
same,normalized growth,[2],0.989
same,normalized growth,[3],1.01
same,normalized growth,[4],1
same,normalized growth,"locus YNL322C, strain KRE1, active compounds read low",0.998
same,normalized growth,[5],1.01
same,normalized growth,"locus YPL055C, strain LGE1, active compounds read low",1
O=[N+]([O-])c1cccc2c(Br)[nH]nc12,normalized growth,"locus YAL021C, strain ccr4, active compounds read low",0.955
same,normalized growth,"locus YAL026C, strain drs2, active compounds read low",0.993
same,normalized growth,"locus YAL030W, strain snc1, active compounds read low",0.984
same,normalized growth,"locus YBL061C, strain skt5, active compounds read low",0.982
same,normalized growth,"locus YBR009C, strain hhf1, active compounds read low",1.01
same,normalized growth,"locus YBR023C, strain chs3, active compounds read low",0.992
same,normalized growth,"locus YBR171W, strain sec66, active compounds read low",0.972
same,normalized growth,"locus YBR231C, strain swc5, active compounds read low",0.997
same,normalized growth,"locus YBR279W, strain paf1, active compounds read low",0.992
same,normalized growth,"locus YCL011C, strain gbp2, active compounds read low",0.976
same,normalized growth,"locus YCL016C, strain dcc1, active compounds read low",0.996
same,normalized growth,"locus YCL061C, strain MRC1, active compounds read low",0.983
same,normalized growth,"locus YCL069W, strain vba3, active compounds read low",0.972
same,normalized growth,"locus YCR088W, strain abp1, active compounds read low",0.986
same,normalized growth,"locus YDL005C, strain med2, active compounds read low",0.977
same,normalized growth,"locus YDL040C, strain nat1, active compounds read low",0.99
same,normalized growth,"locus YDR001C, strain nth1, active compounds read low",0.984
same,normalized growth,"locus YDR069C, strain doa4, active compounds read low",0.965
same,normalized growth,"locus YDR137W, strain rgp1, active compounds read low",0.942
same,normalized growth,"locus YDR150W, strain NUM1, active compounds read low",0.961
same,normalized growth,"locus YDR159W, strain sac3, active compounds read low",1.07
same,normalized growth,"locus YDR195W, strain ref2",1.09
same,normalized growth,"locus YDR297W, strain sur2, active compounds read low",0.977
same,normalized growth,"locus YDR334W, strain swr1, active compounds read low",0.956
same,normalized growth,"locus YDR335W, strain msn5, active compounds read low",0.975
same,normalized growth,"locus YDR392W, strain spt3, active compounds read low",0.852
same,normalized growth,"locus YEL003W, strain gim4, active compounds read low",0.978
same,normalized growth,"locus YEL037C, strain rad23, active compounds read low",0.99
same,normalized growth,"locus YEL061C, strain CIN8 (second series), active compounds read low",0.987
same,normalized growth,[1],0.975
same,normalized growth,"locus YER015W, strain faa2, active compounds read low",0.973
same,normalized growth,"locus YER016W, strain bim1, active compounds read low",0.998
same,normalized growth,"locus YER111C, strain swi4, active compounds read low",0.998
same,normalized growth,"locus YER155C, strain BEM2 (second series), active compounds read low",0.948
same,normalized growth,"locus YFR010W, strain ubp6, active compounds read low",0.972
same,normalized growth,"locus YGL167C, strain pmr1, active compounds read low",0.99
same,normalized growth,"locus YGL173C, strain kem1, active compounds read low",0.983
same,normalized growth,"locus YGL227W, strain vid30, active compounds read low",0.993
same,normalized growth,"locus YGL240W, strain doc1, active compounds read low",0.996
same,normalized growth,"locus YGL253W, strain hxk2, active compounds read low",0.988
same,normalized growth,"locus YHR013C, strain ard1, active compounds read low",1.03
same,normalized growth,"locus YHR027C, strain rpn1, active compounds read low",0.974
same,normalized growth,"locus YHR030C, strain SLT2, active compounds read low",0.933
same,normalized growth,"locus YHR079C, strain IRE1, active compounds read low",0.937
same,normalized growth,"locus YHR142W, strain chs7, active compounds read low",0.901
same,normalized growth,"locus YJL092W, strain hpr5, active compounds read low",0.969
same,normalized growth,"locus YJL095W, strain BCK1 (second series), active compounds read low",0.977
same,normalized growth,"locus YJL095W, strain BCK1, active compounds read low",0.911
same,normalized growth,"locus YJL115W, strain asf1, active compounds read low",0.985
same,normalized growth,"locus YJL129C, strain trk1, active compounds read low",0.988
same,normalized growth,"locus YJL154C, strain vps35, active compounds read low",0.983
same,normalized growth,"locus YJL164C, strain tpk1, active compounds read low",0.932
same,normalized growth,"locus YJL166W, strain qcr8, active compounds read low",0.952
same,normalized growth,"locus YJL187C, strain SWE1, active compounds read low",0.98
same,normalized growth,"locus YJR066W, strain TOR1, active compounds read low",0.882
same,normalized growth,"locus YKL160W, strain elf1, active compounds read low",0.916
same,normalized growth,"locus YKR026C, strain gcn3, active compounds read low",0.988
same,normalized growth,"locus YKR091W, strain srl3, active compounds read low",0.976
same,normalized growth,"locus YLL001W, strain dnm1, active compounds read low",0.977
same,normalized growth,"locus YLL026W, active compounds read low",0.98
same,normalized growth,"locus YLL041C, strain sdh2, active compounds read low",0.976
same,normalized growth,"locus YLR027C, strain aat2, active compounds read low",0.972
same,normalized growth,"locus YLR113W, strain HOG1, active compounds read low",1.04
same,normalized growth,"locus YLR221C, strain rsa3, active compounds read low",0.937
same,normalized growth,"locus YLR258W, strain gsy2, active compounds read low",0.994
same,normalized growth,"locus YLR262C, strain YPT6 (second series), active compounds read low",0.986
same,normalized growth,"locus YLR320W, strain mms22, active compounds read low",0.99
same,normalized growth,"locus YLR342W, strain FKS1, active compounds read low",0.987
same,normalized growth,"locus YLR357W, strain rsc2, active compounds read low",1.02
same,normalized growth,"locus YLR370C, strain arc18, active compounds read low",0.986
same,normalized growth,"locus YLR384C, strain iki3, active compounds read low",0.987
same,normalized growth,"locus YML120C, strain ndi1, active compounds read low",0.94
same,normalized growth,"locus YMR058W, strain fet3, active compounds read low",0.942
same,normalized growth,"locus YMR125W, strain sto1, active compounds read low",1.01
same,normalized growth,"locus YMR129W, active compounds read low",0.99
same,normalized growth,"locus YMR205C, strain PFK2, active compounds read low",1.05
same,normalized growth,"locus YMR231W, strain pep5, active compounds read low",0.994
same,normalized growth,"locus YNL071W, strain lat1, active compounds read low",0.982
same,normalized growth,[2],0.972
same,normalized growth,"locus YNL183C, strain NPR1, active compounds read low",0.873
same,normalized growth,[3],1.01
same,normalized growth,"locus YNL209W, strain ssb2, active compounds read low",0.973
same,normalized growth,[4],0.982
same,normalized growth,"locus YNL248C, strain rpa49, active compounds read low",0.871 (active)
same,normalized growth,"locus YNL322C, strain KRE1 (second series), active compounds read low",0.994
same,normalized growth,"locus YNR049C, strain mso1, active compounds read low",0.977
same,normalized growth,"locus YOR001W, strain rrp6, active compounds read low",0.928
same,normalized growth,"locus YOR070C, strain gyp1, active compounds read low",0.984
same,normalized growth,"locus YOR080W, strain dia2, active compounds read low",0.987
same,normalized growth,[5],0.991
same,normalized growth,"locus YOR083W, strain WHI5, active compounds read low",0.881 (active)
same,normalized growth,"locus YOR106W, strain vam3, active compounds read low",0.863 (active)
same,normalized growth,"locus YOR231W, strain MKK1, active compounds read low",0.929
same,normalized growth,"locus YOR265W, strain rbl2, active compounds read low",0.982
same,normalized growth,"locus YOR270C, strain vph1, active compounds read low",0.804
same,normalized growth,"locus YOR290C, strain snf2, active compounds read low",0.919
same,normalized growth,"locus YPL051W, strain arl3, active compounds read low",0.899 (active)
same,normalized growth,"locus YPL078C, strain atp4, active compounds read low",0.874 (active)
same,normalized growth,"locus YPL106C, strain sse1, active compounds read low",0.979
same,normalized growth,"locus YPL240C, strain hsp82, active compounds read low",0.979
same,normalized growth,"locus YPL256C, strain CLN2, active compounds read low",0.97
